Experimental data taken from ChEMBL document CHEMBL3988442, “University of Dundee, Small-Polar-MMV Screening Library” (2021).
Out of some 48,000 compounds screened, about 13,000 (27%) showed an effect of 50% or more. Some of the results follow.

What follows are compounds tested on Wolbachia pipientis (assay: Anti-Wolbachia Cell-Based Screen). Settings: 5 µM.
Format: functional
Parameters: scale not given: in the data most compounds retested in dose-response had high values

First: Cc1ccc(S(=O)(=O)Nc2ccc(-n3nnn(C)c3=O)cc2)cc1
Second: Cc1ccc(-n2ncc(C(=O)NC3CCCCC3)c2N)cc1
The “Percent Effect” value of the first is higher: 8.508% for the first, 3.957% for the second.

First: O=S(=O)(Nc1ccc(N2CCOCC2)cn1)c1cccc(F)c1
Second: Cn1cc(CN2CCOC(c3cccc(-c4cccc(F)c4)n3)C2)cn1 (stereo unspecified)
The “Percent Effect” value of the first is lower: 2.193% for the first, 143.3% for the second.

Compared with `COc1cccc(OCC2CCCN(C(=O)c3ncc(F)cc3F)C2)c1` (stereo unspecified), `Cn1cc(CNC(=O)C2CCCN(Cc3cccc(F)c3)C2)cn1` (stereo unspecified) is higher in “Percent Effect” value: -61.26% for the first, -5.601% for the second.

First: CCNc1ncc(C(=O)NC2COC3(CCCC3)C2)cn1 (stereo unspecified)
Second: c1nc2c(c(NC3COC4(CCCC4)C3)n1)CCNCC2 (stereo unspecified)
The “Percent Effect” value of the first is lower: -5.692% for the first, 100.1% for the second.

First: COC[C@H]1CCC[C@H]1Nc1ncnc2c1CCNCC2
Second: CC(C)Nc1ncnc2c1CCNCC2
The “Percent Effect” value of the first is higher: 95.23% for the first, -5.966% for the second.

Going from `COCC(=O)N1CCCN(c2ncnc3c2CCNCC3)CC1` to `c1nc2c(c(NC3CCc4ncnn4C3)n1)CCC2` (stereo unspecified), the “Percent Effect” value falls from 1.266% to -6.936%.

Going from `CC(NC(=O)CCN1CCOC1=O)(c1ccccc1)c1ccccc1` to `O=C(COCc1ccccc1)N1CCN(Cc2ccccc2F)C(=O)C1`, the “Percent Effect” value falls from 8.215% to -37.48%.

First: CC(Oc1ccccc1C(F)(F)F)C(=O)NS(=O)(=O)C(C)C (stereo unspecified)
Second: COc1ccnc(N(C)Cc2ccccc2OC(F)(F)F)n1
The “Percent Effect” value of the first is lower: -1.095% for the first, -0.2691% for the second.

Going from `CCC(CC(=O)Nc1ccc2c(c1)CC(=O)N2)c1ccccc1` (stereo unspecified) to `COC(=O)C1CN(CC(=O)Nc2cc(F)ccc2F)c2ccccc21` (stereo unspecified), the “Percent Effect” value rises from 3.416% to 6.543%.

Compared with `Cn1cc(C(=O)N2CCOc3ccccc32)ccc1=O`, `O=C(Cn1cc(C(=O)O)ccc1=O)Nc1ccc(F)cc1Cl` is higher in “Percent Effect” value: -9.078% for the first, -4.302% for the second.

Compared with `Cc1csc(CCNC(=O)C2CCOC2)n1` (stereo unspecified), `O=C(NCCc1cccc(Cl)c1)C1CCOCC1` is higher in “Percent Effect” value: 0.3325% for the first, 2.096% for the second.

First: O=C(NCCc1cc2nc(-c3ccncc3)ccn2n1)C1CCOCC1
Second: O=C(NCCc1cc2nc(-c3ccncc3)ccn2n1)C1CC1
The “Percent Effect” value of the first is higher: 126.4% for the first, 124.8% for the second.

First: CC(C)N1CC(C(=O)NCCc2csc(-c3ccncc3)n2)CC1=O (stereo unspecified)
Second: O=C(Nc1cc(-c2ccncc2)no1)C1CC1
The “Percent Effect” value of the first is higher: 2.271% for the first, -3.278% for the second.

Going from `Cc1cc(=O)n(C)cc1NC(=O)NCc1cccc(F)c1` to `Cc1cc(C)c(CNC(=O)NCCNc2ncccn2)c(=O)[nH]1`, the “Percent Effect” value falls from 28.52% to -4.444%.

Compared with `CN1CCOC(C(=O)Nc2nc(-c3ccccc3F)n[nH]2)C1` (stereo unspecified), `Cc1nc(C)n(CC2CN(CCOc3ccccc3F)CCO2)n1` (stereo unspecified) is higher in “Percent Effect” value: -6.828% for the first, 5.326% for the second.

Going from `O=C(Cc1ccccc1)N1CC(=O)N(Cc2ccco2)CC(O)C1` (stereo unspecified) to `O=C1CN(C(=O)OCc2ccccc2)CC(O)CN1Cc1ccco1` (stereo unspecified), the “Percent Effect” value falls from 119.5% to 93.23%.

Compared with `O=C(O)C(F)(F)F.c1coc(CN2Cc3ccnn3CC(COCC3CC3)C2)c1` (stereo unspecified), `COCCN1C2(CCN(CC3CC3)C2)c2ccccc2S1(=O)=O.O=C(O)C(F)(F)F` (stereo unspecified) is higher in “Percent Effect” value: 5.412% for the first, 102.4% for the second.

Going from `O=C1NCCO[C@H]2CN(C(=O)Cc3ccco3)CC[C@@H]12` to `CO[C@@H]1CC[C@H]2[C@H]1OCCN2C(=O)c1ccco1`, the “Percent Effect” value rises from -15.97% to -5.889%.

Compared with `O=C(Cc1ccc(-c2ccccc2)cc1)N1CCOCC(O)C1` (stereo unspecified), `Cc1cccc(OC2CCN(C(=O)Cn3ccc4ccccc43)CC2)n1` is higher in “Percent Effect” value: -43.76% for the first, 1.872% for the second.

Compared with `O=C(C1CN(Cc2ccoc2)CC12CCOCC2)N1CCCC1` (stereo unspecified), `Cn1cc(C#N)cc1C(=O)N1CCC2(CCCN(CC3CCC3)C2=O)C1` (stereo unspecified) is lower in “Percent Effect” value: -22.56% for the first, -29.9% for the second.

Going from `COCc1cc(C[C@@H]2CC[C@H](O)[C@@H](CN(C)C)O2)no1` to `CO[C@H]1CC[C@H]2[C@H]1OCCN2C(=O)c1nn(C)c2ccccc12`, the “Percent Effect” value rises from 7.016% to 119%.

Compared with `O=C(O)C(F)(F)F.O=C(c1ccoc1)N1CC[C@H]2OCC[C@@]2(COc2ncccc2F)C1`, `CC(C)c1ccc(CN2CCC3(CCCN(c4nncs4)C3)C2)cc1.O=C(O)C(F)(F)F` (stereo unspecified) is higher in “Percent Effect” value: 0.551% for the first, 37.55% for the second.

Compared with `COc1ccc(C(C)N2CCC(NS(C)(=O)=O)CC2)cc1Cl` (stereo unspecified), `COC(=O)CC1CCCCN1CC(=O)Nc1ccc(F)cc1Cl` (stereo unspecified) is higher in “Percent Effect” value: -1.711% for the first, 107.7% for the second.

Going from `CC(C)O[C@@H]1CC[C@H]2[C@H]1OCCN2C(=O)c1nn(C)c2ccccc12` to `CO[C@@H]1CC[C@H]2[C@H]1OCCN2C(=O)c1nn(C)c2ccccc12`, the “Percent Effect” value rises from 112.4% to 115.4%.

Going from `COCCNC(=O)Nc1cccc(COCCOC(C)C)c1` to `COc1ccc(C(=O)O)cc1-c1cccc(C(C)N(C)C)c1` (stereo unspecified), the “Percent Effect” value rises from -33.02% to -0.7125%.

First: O=C(CN1CCCCC1C1OCCO1)Nc1ccc(F)c(F)c1 (stereo unspecified)
Second: COC(=O)CC1CCCCN1CC(=O)Nc1cc(F)ccc1F (stereo unspecified)
The “Percent Effect” value of the first is lower: -7.301% for the first, 97.72% for the second.

Compared with `Cc1nc(C)n(CC2CCCN2CC(=O)NCCc2ccccc2)n1` (stereo unspecified), `O=C(CN1CCCCC1Cn1cncn1)NCCc1ccc(F)cc1` (stereo unspecified) is lower in “Percent Effect” value: 5.202% for the first, -1.768% for the second.

Compared with `CCOC(=O)N1CCN(CC(=O)Nc2ccc(F)cc2Cl)CC1`, `Cc1cccc(OCCC(=O)N2CCN(S(=O)(=O)N(C)C)CC2)c1C` is higher in “Percent Effect” value: -11.41% for the first, -2.723% for the second.

Going from `COC(=O)CC1CCCCN1CC(=O)NCCc1ccc(F)cc1` (stereo unspecified) to `Cc1c(C(=O)NC2CC(C)(C)NC(C)(C)C2)cnn1-c1ccc(F)cc1`, the “Percent Effect” value falls from 106.1% to -13.93%.

Going from `CCc1nsc(NC2CCCn3nc(CC)nc32)n1` (stereo unspecified) to `CCc1nc(C2CCCN2Cc2nnc(CC)o2)no1` (stereo unspecified), the “Percent Effect” value falls from 0.3299% to -8.839%.

First: Nc1nc2c(c(NC(=O)Nc3ccc(Cl)c(Cl)c3)n1)CCCC2
Second: CCOC(=O)c1ccc(NC(=O)c2c(O)nc3c(c2O)CCCC3)cc1
The “Percent Effect” value of the first is lower: 4.347% for the first, 115.5% for the second.

First: CC1=NN(c2ccc(C(=O)OCCNC(=O)c3ccncc3)cc2)CC1
Second: COc1ccc(CN(C(=O)C2CCCO2)c2ccncc2)cc1 (stereo unspecified)
The “Percent Effect” value of the first is higher: 6.071% for the first, -15.48% for the second.

Going from `CC(C)(C)c1cnc(CN2CCCS(=O)(=O)CC2)o1` to `CC(C)Cc1noc(CN2CCN(CCOc3ccc(Cl)cc3)CC2)n1`, the “Percent Effect” value falls from -0.7322% to -9.815%.

First: OCC1CCN(Cc2cc3c(cc2Br)OCCO3)CC1
Second: Cc1nc(C(=O)NC2CCN(CCOc3ccc(Br)cc3)CC2)cs1
The “Percent Effect” value of the first is lower: -6.909% for the first, 6.734% for the second.

First: Cn1ccnc1CN1CCCC1c1noc(C2CC2)n1 (stereo unspecified)
Second: FC(F)(F)Cn1ccnc1CN1CCCC1c1noc(C2CC2)n1 (stereo unspecified)
The “Percent Effect” value of the first is higher: 3.243% for the first, 2.411% for the second.

Going from `c1cc(CN2CCCC2c2noc(C3CC3)n2)on1` (stereo unspecified) to `CCc1nc(C2CCCN2Cc2ccno2)no1` (stereo unspecified), the “Percent Effect” value rises from 95.79% to 111.3%.

First: CC(C)c1nc(C2CCCN2Cc2ccno2)no1 (stereo unspecified)
Second: COc1ccc(CN(C)Cc2ccnc(C3CCCO3)n2)cc1 (stereo unspecified)
The “Percent Effect” value of the first is lower: -3.719% for the first, 120.3% for the second.

Compared with `O=S(=O)(N1CCCCCC1)N1CCc2sccc2C1`, `COc1cccc2c1N(S(=O)(=O)c1cc(C(=O)O)cs1)CCC2` is lower in “Percent Effect” value: 4.086% for the first, -3.989% for the second.

Going from `CS(=O)(=O)N1CCOC(CNC(=O)c2cccc(C#N)c2)C1` (stereo unspecified) to `Cc1ccc(C(=O)O)cc1S(=O)(=O)N(C)c1cccc(C#N)c1`, the “Percent Effect” value rises from -22.73% to 8.363%.

Going from `O=C(c1cccc(F)c1)N(CCCO)S(=O)(=O)c1cccs1` to `CN(CC(=O)N1CC(Oc2ccccc2Cl)C1)Cc1ccncc1`, the “Percent Effect” value rises from -5.785% to -2.119%.

Compared with `Cn1cc(CN2CCOC(c3nccnc3-c3cccc(F)c3)C2)cn1` (stereo unspecified), `Cn1cc(CN2CCCC(c3nccnc3-c3cccc(F)c3)C2)cn1` (stereo unspecified) is lower in “Percent Effect” value: 187.6% for the first, 135.8% for the second.

Compared with `Cn1cc(CN2CCCC(CCc3ccccc3C(F)(F)F)C2)cn1` (stereo unspecified), `COc1ccc(Cl)cc1NC(=O)CCC1CCCN(Cc2ncon2)C1` (stereo unspecified) is higher in “Percent Effect” value: 9.578% for the first, 23.91% for the second.

Compared with `Cl.O=C(NC[C@@]1(COc2cnccn2)C[C@@H](O)[C@@H](O)C1)C1CCCC1`, `COc1ccc(CN(C(=O)C2CCOCC2)c2ccncc2)cc1` is lower in “Percent Effect” value: -8.405% for the first, -12.74% for the second.

Going from `COc1ccccc1CN(C)Cc1ccnc(C2CCCO2)n1` (stereo unspecified) to `CCCN(Cc1cnc2ccccc2n1)Cc1ccccc1OC`, the “Percent Effect” value falls from 134% to -2.298%.

Going from `Cc1nc(NC(=O)NCc2cccnc2NCCN(C)C)sc1C` to `Cc1csc2c(C3CCN(CCCOc4ccccc4)CC3)nc(C)n12`, the “Percent Effect” value rises from -3.378% to 96.85%.

First: COCCN1CCC2(C1)c1ccccc1S(=O)(=O)N2Cc1ccccc1.O=C(O)C(F)(F)F (stereo unspecified)
Second: COCCN1CCC2(C1)c1ccccc1S(=O)(=O)N2C.O=C(O)C(F)(F)F (stereo unspecified)
The “Percent Effect” value of the first is lower: 6.934% for the first, 90.85% for the second.

First: CC(C)C(=O)Nc1cc(C(=O)NC2CC(C)(C)NC(C)(C)C2)nn1C
Second: Cc1ccc(-n2ncc(C(=O)NC3CC(C)(C)NC(C)(C)C3)c2N)cc1
The “Percent Effect” value of the first is lower: -26.3% for the first, 174.2% for the second.

Compared with `CC1(C)CC(NC(=O)c2cnn(-c3ccccc3F)c2N)CC(C)(C)N1`, `Cc1nc(CCN2CCC(Oc3ccccc3F)CC2)cs1` is lower in “Percent Effect” value: 151.8% for the first, -0.6309% for the second.

Going from `CC(C)(C)SCCNC(=O)[C@@]12CNC[C@@H]1CN(S(C)(=O)=O)C2` to `Cc1ccc(C(=O)O)cc1-c1cccc2c1CCNC2`, the “Percent Effect” value rises from 5.951% to 128.8%.

Going from `Cc1ccc(OCCN2CCC(c3nc(C)n4c(C)csc34)CC2)cc1` to `Cc1csc2c(C3CCN(CCOc4ccccc4F)CC3)nc(C)n12`, the “Percent Effect” value falls from 140.7% to 93.69%.

Going from `CCCc1n[nH]c(C2CN(CCCOc3ccccc3)CCO2)n1` (stereo unspecified) to `Cc1cnc(-n2cnnc2)c(-c2cccc3c2CCNC3)c1`, the “Percent Effect” value falls from -4.502% to -5.841%.

First: O=C(c1cnc(OCC(F)(F)F)c(Cl)c1)N1CCc2ccc(O)cc2C1
Second: O=C(O)c1cnc(-c2cccc3c2CCNC3)c(Cl)c1
The “Percent Effect” value of the first is lower: -3.134% for the first, 123.8% for the second.

Going from `O=C(O)c1cnc(OCC2CC2)c(Cl)c1` to `COc1ccc(C(=O)O)cc1-c1cccc2c1CCNC2`, the “Percent Effect” value rises from -32.81% to 99.52%.
